Broadly, the AC50 is the midpoint of the concentration-response curve, whichever way the signal moves. Broadly, the inhibition is the relative decrease from the control value, in per cent.

Molecules are shown by their SMILES. “And” between values parts separate entries of the source, which are not always exact repeats. Identical values can stand only once. Inconclusive results are not listed. The source made the active and inactive calls. Rule as the data show it, unless noted: active = inhibition above about 80%; inactive = the rest.

The results in this text go back to PubChem BioAssay.

Assay [1] has as its target Mitogen-activated protein kinase 7 (Homo sapiens) (UniProt Q13164). Description: Gal4-ERK5 driven luciferase induction – cell-based, HTS, primary screen (AID 1508626;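 active = luciferase signal above three times the same-plate solvent-only control wells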;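 also: luciferase driven by Gal4-ERK5 fusion binding five Gal4 sites before minimal TATA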). The note with it: HeLa Gal4-ERK5 transactivation, 18 h, at 5 µM, stronger effect = higher value.
The nature of assay [2]: galactose survival enhancers in mitochondrial complex I cybrids – cell-based, galactose medium, ATP luminescence, primary screen (AID 1645843;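 active = z-score of at least 1.8 in each of two replicates, scored against plate mean and spread of sample wells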;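 also: positive z means more ATP and so rescue of galactose-driven cybrid death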). To be noted: complex I mutant cybrid cells, 72 h, stronger effect = higher value.
Assay [3] is described as follows: growth inhibition of DIPG cells – cell-based, MIPE5.0 library, qHTS (AID 1347068; cut-off not given, nearly all actives have IC50 up to about 30 µM). To be noted: SU-DIPG-XXV viability.
Assay [4] in a line: viability loss in pontine glioma line – cell-based, JHH-DIPG-1, MIPE4.0, CellTiter-Glo, qHTS, dose response (AID 1347062; cut-off not given, nearly all actives have AC50 up to about 27 µM;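 as to AC50: cells exposed to compound for two days before readout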). To be noted: JHH-DIPG-1 viability, CellTiter-Glo ATP luminescence.
Assay [5] is described as follows: viability loss in pontine glioma line – cell-based, SU-DIPG-IV, MIPE4.0, CellTiter-Glo, qHTS, dose response (AID 1347063; cut-off not given, nearly all actives have AC50 up to about 30 µM;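 also: compound exposure lasted 48 hours before the viability readout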). The note with it: CellTiter-Glo ATP luminescence. (ATP-based viability assays read luminescence as a measure of living cells.)
Assay [6] is described as follows: viability loss in pontine glioma line – cell-based, SU-DIPG-XIII, MIPE5.0, CellTiter-Glo, qHTS, dose response (AID 1347064; cut-off not given, nearly all actives have AC50 up to about 23 µM;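 as to AC50: cells exposed to compound for 48 hours before the viability read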). The note with it: CellTiter-Glo ATP luminescence.
Assay [7] in a line: viability loss in pontine glioma line – cell-based, SU-DIPG-XXV, MIPE5.0, CellTiter-Glo, qHTS, dose response (AID 1347065; cut-off not given, nearly all actives have AC50 up to about 26 µM;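 also: cells exposed to compound for 48 hours before ATP readout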). To be noted: CellTiter-Glo ATP luminescence.
Assay [8] in a line: growth inhibition of DIPG cells – cell-based, MIPE4.0 library, CellTiter-Glo luminescence, qHTS (AID 1347066; cut-off not given, nearly all actives have AC50 up to about 30 µM;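 also: cells exposed to compound for 48 hours before readout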). The note with it: SU-DIPG-VI viability, CellTiter-Glo ATP luminescence.
Assay [9] is described as follows: JHH-DIPG-1 glioma cell viability, MIPE5.0 library, CellTiter-Glo luminescence, qHTS (AID 1347067; cut-off not given, nearly all actives have AC50 up to about 26 µM;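 also: cells exposed to compound for 48 hours before readout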). The note with it: JHH-DIPG-1 glioma viability, CellTiter-Glo ATP luminescence.
Assay [10] in a line: growth inhibition, single agents and combos, LFS_MB_1R, cell-based, cisplatin or BGB combos, synergistic combos for chromothripsis tumors (AID 1671452).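 Also: cells exposed for 96 hours before readout.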 The note with it: LFS_MB_1R medulloblastoma cells, stronger effect = higher value.
Assay [11] is described as follows: growth inhibition, single agents and combos, CRL2098, cell-based, BGB or cisplatin IC20 combos, synergistic combos for chromothripsis tumors (AID 1671454).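 Also: cells exposed for 96 h before readout; 0% = vehicle DMSO and 100% = killing by high DMSO.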 To be noted: CRL2098 osteosarcoma cells, drug combinations, stronger effect = higher value.
Assay [12] in a line: growth inhibition, single agents and combos, HD-MB03, cell-based, BGB or cisplatin IC20 combos, synergistic combos for chromothripsis tumors (AID 1671455; in the data active = inhibition above about 83%;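 also: 0% = vehicle DMSO and 100% = high DMSO as cytotoxic control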). To be noted: HD-MB03 medulloblastoma cells, stronger effect = higher value.
Assay [13] in a line: growth inhibition, single agents and combos, UWB1.289, cell-based, BGB or cisplatin combos, synergistic combos for chromothripsis tumors (AID 1671456).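 Also: cells exposed to compound for four days; 0% = vehicle DMSO and 100% = killing by high DMSO.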 The note with it: UWB1.289 ovarian carcinoma cells, stronger effect = higher value.
The nature of assay [14]: growth inhibition, single agents and combos, LFS_MB_2R, cell-based, cisplatin combos, synergistic combos for chromothripsis tumors (AID 1671457).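 Also: cells exposed to compound for four days before readout.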 The note with it: LFS_MB_2R medulloblastoma cells, stronger effect = higher value.
Assay [15] in a line: UWB1.289_BRCA1 ovarian cancer growth, cell-based, BGB or cisplatin combinations (AID 1671459). The note with it: UWB1.289 BRCA1 ovarian carcinoma, drug combinations, stronger effect = higher value.
Assay [16] in a line: drug combination toxicity in non-malignant astrocytes – cell-based, BGB or cisplatin IC20 combos, cytotoxicity control for chromothriptic childhood tumor combination screen (AID 1671460).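 Also: cells exposed to compounds for 96 hours before viability readout; 0% = vehicle and 100% = killing control.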 To be noted: Human astrocytes, viability inhibition, drug combinations, at 0.5 µM, stronger effect = higher value.
Assay [17] can be described thus: BT084 cell growth, single and combined drugs, ICGC_MB145, cisplatin and BGB IC40 combos (AID 1671461).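 Also: cells exposed to drugs for 96 hours; 0% = vehicle DMSO and 100% = high DMSO full killing control.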 The note with it: BT084 medulloblastoma cells, drug combinations, stronger effect = higher value.
The nature of assay [18]: RCMB18 cell growth, single agent and combined, cisplatin and BGB IC40 combos (AID 1671462).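 Also: cells exposed to compound for four days.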 To be noted: RCMB18 medulloblastoma cells, stronger effect = higher value.
Assay [19] in a line: CRL1545 cell growth, single agent and combined, cisplatin and BGB IC20 combos (AID 1671464).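 Also: cells exposed to compound for 96 hours before readout; 0% = vehicle DMSO and 100% = high DMSO killing control.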 The note with it: CRL1545 osteosarcoma cells, stronger effect = higher value.
Where [20] appears, read: measured here: combination with cisplatin, at 0.5 µM.
The mark [21] stands for this setting: measured here: combination with cisplatin, at 5 µM.

Chain of Mitogen-activated protein kinase 7 (Homo sapiens) (Q13164 whole entry, looked up, the tested form may be a part): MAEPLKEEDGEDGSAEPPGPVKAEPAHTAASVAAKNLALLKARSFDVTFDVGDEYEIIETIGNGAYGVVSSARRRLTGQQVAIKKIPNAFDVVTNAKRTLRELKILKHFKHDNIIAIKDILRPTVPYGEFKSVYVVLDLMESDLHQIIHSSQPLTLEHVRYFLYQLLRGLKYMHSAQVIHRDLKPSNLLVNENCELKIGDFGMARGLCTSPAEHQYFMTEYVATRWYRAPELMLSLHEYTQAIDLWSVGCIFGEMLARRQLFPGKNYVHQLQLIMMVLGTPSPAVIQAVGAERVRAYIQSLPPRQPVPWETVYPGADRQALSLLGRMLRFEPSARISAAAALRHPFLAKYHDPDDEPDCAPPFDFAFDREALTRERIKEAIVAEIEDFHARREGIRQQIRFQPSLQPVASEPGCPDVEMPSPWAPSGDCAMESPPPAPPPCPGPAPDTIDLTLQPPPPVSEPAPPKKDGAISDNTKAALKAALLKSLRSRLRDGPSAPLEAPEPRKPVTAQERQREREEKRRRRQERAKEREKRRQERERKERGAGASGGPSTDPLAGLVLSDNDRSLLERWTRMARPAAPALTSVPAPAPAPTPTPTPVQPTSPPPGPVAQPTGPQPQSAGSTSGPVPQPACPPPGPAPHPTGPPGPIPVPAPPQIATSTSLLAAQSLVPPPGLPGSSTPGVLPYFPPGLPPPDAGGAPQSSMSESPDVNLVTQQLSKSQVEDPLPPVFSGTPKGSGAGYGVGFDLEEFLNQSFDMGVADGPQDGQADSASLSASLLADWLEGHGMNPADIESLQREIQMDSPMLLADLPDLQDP

Regarding `CCCN(CCC)CCc1cccc2c1CC(=O)N2`, the luciferase signal in [1] was 48 AU (inactive). Further, the z-score in assay [2] is 0.47 (inactive).
Take `O=C(O)CN(CCN(CC(=O)O)CC(=O)O)CCN(CC(=O)O)CC(=O)O`: in assay [2], the z-score is 4.38 (active).
For the compound `COc1ccc2[nH]c(S(=O)Cc3ncc(C)c(OC)c3C)nc2n1` (stereo not given), the outcome in assay [3] was inactive. For the same compound, in [2], the z-score was 0.825 (inactive).
`Cc1nc(Nc2ncc(C(=O)Nc3c(C)cccc3Cl)s2)cc(N2CCN(CCO)CC2)n1`: the AC50 in assay [4] is 16.6 µM (active); in [5], 16.6 µM (active); in assay [6] it was 14.8 µM (active); in assay [7] it was 14.8 µM (active); in assay [9], 7.42 µM (active). The compound was called inactive in assay [8].
For the compound `NCCCNCCSP(=O)(O)O`, the luciferase signal in assay [1] was 52 AU (inactive). Also, in assay [2], the z-score was 0.585 (inactive) and 0.25 (inactive).
As to `CN1CCN(c2c(F)cc3c(=O)c(C(=O)O)cn(CCF)c3c2F)CC1`, the call in assay [4] and in assay [5] was inactive. Further, the z-score in [2] was 0.245 (inactive). In addition, the inhibition in assay [10] (at 0.5 µM) is -3.54% (inactive); in [10] (measured here: combination with BGB IC40, at 0.05 µM), 5.98%; in assay [10] (setting [20]), 2.19%; in [10] (setting [21]), -16.1%; in assay [11] (at 0.5 µM), 11.6% (inactive); in [11] (measured here: combination with BGB at IC20, at 0.5 µM), -0.381%. In addition, the inhibition is 26.4% in [11] (measured here: combination with cisplatin at IC20, at 0.5 µM); 6.76% (inactive) in assay [12] (at 0.5 µM); 8.44% in [12] (measured here: combo with BGB at IC20, at 0.5 µM); 5.72% in assay [12] (measured here: combo with cisplatin at IC20, at 0.5 µM); 9.66% (inactive) in assay [13] (at 0.5 µM); -0.955% in assay [13] (measured here: inhibition with BGB combination, at 0.05 µM). In addition, the inhibition was 3.11% in assay [13] (measured here: inhibition with cisplatin combination, at 0.05 µM); 7.8% (inactive) in [14] (at 0.5 µM); 7.66% in assay [14] (setting [20]); -16.2% in [14] (setting [21]); 7.04% in assay [15] (BGB combination, concentration series, at 5 µM); 5.73% (inactive) in assay [15] (at 0.5 µM). Also, the inhibition in assay [15] (cisplatin combination, concentration series, at 5 µM) is -0.678%; in assay [16], 5.13% (inactive); in assay [16] (measured here: combo with BGB IC20) it was 2.15%; in assay [16] (measured here: combo with cisplatin IC20) it was 3.47%; in assay [17] (at 0.5 µM) it was -2.41% (inactive); in assay [17] (cisplatin combination, at 0.5 µM), -7.17%. The inhibition was 4.75% in [17] (cisplatin combination, at 5 µM); 34.4% in [17] (measured here: BGB IC40 combination 0.05 uM, at 0.05 µM); 1.35% in assay [17] (single agent, at 5 µM); 18.3% (inactive) in assay [18] (at 0.5 µM); 48% in assay [18] (cisplatin combo, at 5 µM); -3.02% in assay [18] (measured here: BGB IC40 combination, at 0.05 µM). The inhibition in [18] (setting [20]) is 34.2%; in assay [18] (single agent, at 5 µM), -5.57%; in [19] (at 0.5 µM), -0.47% (inactive); in assay [19] (measured here: with BGB IC20 combination, at 0.5 µM), -8.63%; in assay [19] (measured here: with cisplatin IC20 combination, at 0.5 µM), 1.43%; in [19] (single agent, at 0.05 µM), 8.93%. Moreover, the inhibition in assay [19] (single agent, at 5 µM) worked out at 2.13%.
Turning to `CC(C)Cn1cnc2c(N)nc3ccccc3c21`, the AC50 in assay [4] is 18.7 µM (active); in assay [5], 20.9 µM (active). In addition, the outcome in [6], in assay [8], in [9] and in assay [3] was inactive. For the same compound, the z-score in assay [2] was 0.245 (inactive).
